TGFb inhibitor – TGF-b pathway inhibition | HepG2 CAGA-GFP TGF-b/SMAD3 reporter, GFP fluorescence, 18 h; TGF-beta stimulated, 500 pg/mL final | Potency, µM (titrated, usually from 46.1 µM), inactives show at the top dose activity, negative = inhibition, actives largely listed as inhibitors | actives 1.2% (n = 410,000); also: potency is read from the fitted curve at half-maximal effect; % is scaled to controls: 0 for no effect and ±100 for the full control effect; nearly all actives have a fitted effect of over 65% in size
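First, reporter cells (HEPG2 CAGA-GFP) rested 2 h at 37 degrees C. Next, compounds were pinned in and TGF-beta added to 500 pg/mL final. After 18 h, GFP was imaged per cell and summed per well.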
TDP1 block – TDP1 (human) enzyme inhibition; AID 485290; actives 0.28% (n = 350,000); recombinant TDP1, AlphaScreen DNA substrate cleavage; Q9NUW8; Potency, µM (highest dose often 130 µM), for the others: top-dose activity change, negative = inhibition, usual class: inhibitors; also: potency is read from the fitted curve at half-maximal effect; % is scaled to controls: 0 for no effect and ±100 for the full control effect; nearly all actives have a fitted effect of over 40% in size
Target sequence (Q9NUW8 whole entry, looked up): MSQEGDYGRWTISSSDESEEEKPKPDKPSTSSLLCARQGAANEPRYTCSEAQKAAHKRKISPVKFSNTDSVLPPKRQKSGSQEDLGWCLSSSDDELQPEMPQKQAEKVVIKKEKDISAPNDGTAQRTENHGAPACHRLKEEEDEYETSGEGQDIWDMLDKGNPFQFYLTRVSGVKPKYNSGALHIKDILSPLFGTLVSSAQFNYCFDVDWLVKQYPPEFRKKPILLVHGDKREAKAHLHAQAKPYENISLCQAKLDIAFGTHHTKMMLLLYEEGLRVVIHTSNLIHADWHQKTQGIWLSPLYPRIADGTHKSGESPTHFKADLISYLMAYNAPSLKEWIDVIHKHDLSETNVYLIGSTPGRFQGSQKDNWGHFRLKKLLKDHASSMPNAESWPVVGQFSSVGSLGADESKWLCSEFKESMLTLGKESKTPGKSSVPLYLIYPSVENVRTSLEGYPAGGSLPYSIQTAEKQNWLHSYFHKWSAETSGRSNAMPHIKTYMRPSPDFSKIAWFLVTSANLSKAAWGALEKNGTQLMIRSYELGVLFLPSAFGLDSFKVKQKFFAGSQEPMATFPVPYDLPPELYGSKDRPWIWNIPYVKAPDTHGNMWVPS
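Recombinant human Tdp1 (E. coli-expressed, 1 nM final) preincubated with compounds 15 min at room temperature, then 5'-biotin/3'-phosphotyrosine-FITC DNA substrate (15 nM final) added for 5 min. AlphaScreen beads (10 ug/ml final) added 10 min; cleavage lowers signal.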
DT40 TDP1 no CPT – qHTS for Inhibitors of human tyrosyl-DNA phosphodiesterase 1 (TDP1): qHTS in cells in absence of CPT; DT40 Tdp1-/- hTDP1 cells, no CPT, ATP luminescence, 48 h; Potency, µM (highest dose often 46.2 µM), for the others: at the highest dose activity change, negative = growth inhibition, actives largely listed as inhibitors; actives 15% (n = 420,000); AID 686978, 2013; also: potency is read from the fitted curve at half-maximal effect; % is scaled to controls: 0 for no effect and ±100 for the full control effect; nearly all actives have a fitted effect of over 55% in size
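Compound effects on proliferation are scored in DT40 Tdp1-/-;hTDP1 cells in the absence of CPT. ATP levels (CellTiter-Glo luminescence) are recorded after a ≥48 hr, 37 °C incubation.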
DT40 TDP1 CPT – DT40-hTDP1 cell growth loss with CPT. Potency, µM (doses to about 46.2 µM), for inactives: at the highest dose activity change, negative = growth inhibition, usual class: inhibitors. actives 12% (n = 420,000). chicken DT40 Tdp1-/-;hTDP1 cells + 20 nM CPT, ATP luminescence, 48 h. AID 686979; also: potency is read from the fitted curve at half-maximal effect; % is scaled to controls: 0 for no effect and ±100 for the full control effect; nearly all actives have a fitted effect of over 55% in size
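Chicken DT40 Tdp1-/- cells stably complemented with human TDP1 were seeded at 400 cells/well in medium containing 20 nM camptothecin, exposed to pin-transferred compounds, and grown at 37 °C for at least 48 hr. Viability was read as ATP luminescence.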
HepG2 tox – kills HepG2 cells in TGF-b inhibitor counter-screen; AID 588856; Potency, µM (series often up to 46.1 µM), inactives show top-dose activity change, negative = cytotoxicity, usual class: cytotoxic; actives 0.76% (n = 410,000); HepG2 CAGA-GFP viability, ATP luminescence, 18 h; also: potency is read from the fitted curve at half-maximal effect
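CellTiter-Glo luminescence gave cytotoxicity after 18 hours at 37 degrees C. The cells were HepG2 CAGA-GFP in 1% FBS DMEM, stimulated with 500 pg/mL TGF-beta after compound addition. %Activity was normalised to no-cell wells (complete cell-killing) and DMSO (no toxicity), and curves were fitted and classified.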
IL-1B inflam inh – inhibitors of inflammasome signaling (IL-1 beta secretion). THP-1 LPS/ATP IL-1B secretion, AlphaLISA, 16 h; stronger effect = lower value. activity change, % at 57.5 µM. actives 4.7% (n = 360,000). AID 743279; in the data active = activity change below about -50%; inconclusive = mostly about -30% to -49%; also: % is scaled to controls: 0 for no effect and ±100 for the full control effect
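Secreted IL-1B measured by AlphaLISA bead assay after 16 h compound exposure of THP-1 cells; compounds (final up to 57.5 uM) added 1 h before LPS (250 ng/mL) and ATP (1.25 mM) stimulation; lower signal means less secretion.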
* = called active by the depositor; ? = inconclusive; / = no result shown; [ ] = remark or other dose. An excerpt weighted towards active compounds, which were near 18% of everything screened. Unless noted, calls follow the shape of the dose curve; as a rule, active = well fitted curve in the direction sought with a large enough effect; inconclusive = small, poorly fitted or top-dose-only effect, or another doubt; inactive = no such curve, though single readings can be large; an effect the other way counts as inactive or inconclusive.

SMILES | TGFb inhibitor | TDP1 block | DT40 TDP1 no CPT | DT40 TDP1 CPT | HepG2 tox | IL-1B inflam inh
CCCN(Cc1cc2cc(C)ccc2[nH]c1=O)C(=O)c1cccc(Cl)c1 | -5% | 7% | 23µM* | ? | 3% | /
CC(C)CN(C(=O)COC(=O)c1cnc(Cl)c(Cl)c1)c1c(N)n(Cc2ccccc2)c(=O)[nH]c1=O | 13% | / | -10% | -24% | -27% | -96*
O=C(COc1cc2oc(=O)cc(-c3ccccc3)c2cc1Cl)NCc1ccccn1 | -3% | 0% | ? | ? | -26% | -12
Cc1ccc(NC(=O)CCC(=O)N/N=C/c2cccnc2)cc1 | -11% | / | ? | -16% | -6% | 11
CCCN1CNc2c(c(=O)[nH]c(=S)n2CCc2ccc(C)cc2)C1 | / | 0% | ? | ? | / | /
CC(=O)Nc1ccc(N2CCCCC2)c(C(=O)Nc2cccc(C)c2)c1 | ? | -2% | 9.2µM* | ? | 1% | -6
CC(C)(C)c1ccc(OCCC(=O)OCC(=O)NC2CCS(=O)(=O)C2)cc1 (stereo not drawn) | 0% | 5% | ? | ? | -20% | 1
CC(=O)c1ccc(NC(=O)c2cn(-c3ccccc3)nc2-c2ccc(Br)cc2)cc1 | -16% | -6%[12.3 µM] | ? | ? | -20% | /
CC(=O)N1c2ccc(S(=O)(=O)N3CCC(C(=O)Nc4cccc(Cl)c4C)CC3)cc2CC1C (stereo not drawn) | -18% | 5% | 23µM* | 15µM* | -5% | /
COc1ccc(OCCSc2nnc(CCNC(=O)c3ccc(Cl)c(Cl)c3)n2C)cc1 | -19% | 6% | ? | 25µM* | -19% | -1
Cc1cc(C(=O)Nc2ccccc2-c2nc(CNC(=O)C3(C)CCCCC3)c(C)o2)c(C)o1 | / | / | 2% | -10%[9.04 µM] | / | /
Cc1ccc(NC(=O)Cn2c(=O)n(CCCS(=O)(=O)C3CCCCC3)c(=O)c3ccccc32)cc1F | -9% | 5% | -16% | 3% | -2% | /
O=C(Cc1c(F)cccc1Cl)Nc1nc2ccccc2s1 | -47% | 0% | ? | ? | -32% | -57*
COc1ccc(-c2cc(=O)c3cc(OCC(=O)OC(C)C)ccc3o2)cc1 | -14% | / | -24% | 9% | -3% | /
COc1ccc(C2c3ccc4ccccc4c3Oc3ncn(CCN(C)C)c(=N)c32)cc1 (stereo not drawn) | 16µM* | / | 21µM* | ? | -80% | -98*
Cc1ccc(CNC(=O)COc2cccc3c2OC(C)(C)C3)cc1 | 4% | 8% | 18µM* | ? | -12% | -15
COc1ccccc1CNC(=O)C1CCCN(S(=O)(=O)c2ccc3c(c2)CCCN3C(C)=O)C1 (stereo not drawn) | -22% | 8% | ? | ? | -19% | /
CCOC(=O)c1c(NC(=O)CN2CCOCC2)sc2c1CCCC2 | -4% | 2% | 21µM* | ? | -27% | 7
Clc1ccccc1-c1nnc2sc(-c3ccc(Br)o3)nn12 | -7% | 7% | -23% | -27% | -1% | -52*
O=C(NNC(=O)C1CC(=O)N(Cc2ccccc2)C1)c1ccc(Br)cc1 (stereo not drawn) | -16% | 3%[56.1 µM] | 3% | 3% | -18% | -2
CCOc1ccc(NC(=O)NCCN2CCN(c3cccc(C)c3C)CC2)cc1 | -14% | -9%[12.3 µM] | 21µM* | 21µM* | -35% | -3
O=C(OCc1ccccc1)c1cnc(Cl)c(Cl)c1 | 6% | / | 0% | -1% | 5% | -4
CS(=O)(=O)N1CCC[C@@]2(CCN(C(=O)Nc3cccc(C#N)c3)C2)C1 | / | / | 3% | 2% | / | /
CC1CCCN(C(=O)c2nn(C)c3c2CS(=O)(=O)c2ccccc2-3)C1 (stereo not drawn) | -1% | 2% | 24% | -8% | -1% | 2
CCCN1CCC(NC(=O)CC2C(=O)NCCN2Cc2cccc(OC)c2)CC1 (stereo not drawn) | -1% | 6% | 14% | 14% | 3% | 12
SMILES | TGFb inhibitor | TDP1 block | DT40 TDP1 no CPT | DT40 TDP1 CPT | HepG2 tox | IL-1B inflam inh
COc1ccc(S(=O)(=O)N(C)CC(=O)Nc2cccc(C(C)=O)c2)cc1Cl | -12% | 2% | 13µM* | 13µM* | -1% | 6
CC(C)[C@H](NC(=O)[C@@H]1Cc2ccccc2CN1)C(=O)Nc1ccc2c(c1)OCO2 | 9% | 7% | 2% | -6% | 2% | -12
COc1ccccc1NC(=O)CSc1nc(-c2ccc(C(C)(C)C)cc2)c(C#N)c(=O)[nH]1 | / | 5% | -8% | -15% | -94% | /
Cc1cc(NC(=O)COCc2cc(-c3ccc(F)cc3)on2)ccc1Br | -1% | -1% | -7% | 5% | -6% | /
CC(c1nc2ccccc2[nH]1)n1c(=O)c(-c2ccco2)nc2ccccc21 (stereo not drawn) | / | / | 18µM* | 13µM* | / | ?
N=c1n(CCOc2ccccc2)c2ccccc2n1CCN1CCOCC1 | -14% | 3% | -5% | -3% | -1% | -19
CCOC(=O)C1CCN(Cc2cnc(Oc3ccc(Cl)cc3C)s2)CC1 | -5% | 2% | -23% | 4% | 1% | -3
Cc1cc(C(=O)Cn2nc(C(=O)O)c3ccccc3c2=O)c(C)n1CCc1ccc(F)cc1 | -2% | 8% | ? | 16µM* | 16% | -5
COc1ccccc1N1CC=C(c2cccc([N+](=O)[O-])c2)NC1=O | 12% | 1% | 10% | 3% | -1% | ?
COc1ccc(CCC(=O)N2c3ccccc3N=C(c3ccc(C(F)(F)F)cc3)C2C(=O)NC(C)C)cc1 (stereo not drawn) | / | / | ? | 23µM* | / | 50
O=C(CCSc1nc2ccccc2s1)N/N=C/c1c(O)ccc2ccccc12 | -12% | 6% | 3.7µM* | 6.5µM* | 1% | 192
COc1cc2c(cc1NC(=O)CCC(=O)O)oc1ccccc12 | 1% | / | -19% | 9% | -1% | 14
COc1ccc(N(Cc2cccs2)C(=O)c2ccco2)cc1 | 14% | -5% | ? | 23µM* | -1% | /
COc1ccc(C2=C(C)C(=O)N(Cc3ccc(C(=O)Nc4cccc(F)c4)cc3)S2(=O)=O)cc1 | ? | 7% | 23µM* | 21µM* | -11% | /

Screens deposited in PubChem BioAssay by National Center for Advancing Translational Sciences (NCATS).
